The values that follow come from PubChem BioAssay AID2620 (National Center for Advancing Translational Sciences (NCATS), 2010).

Molecules are shown by their SMILES. Records with an inconclusive call do not appear. Values without a mark were called inactive. The call rests on the fitted dose curve; in most records, active means well fitted curve in the direction sought with a large enough effect; inconclusive means small, poorly fitted or top-dose-only effect, or another doubt; inactive means no such curve, though single readings can be large or run the other way.

The target of the assay is Pyruvate kinase PKM (Homo sapiens) (UniProt P14618). As to the kind of experiment: Secondary LDH Assay for Activators of Human Pyruvate Kinase M1 Isoform: for Probe SAR. Further: % of control where 0% means no effect. As to conditions: purified hPK-M1, LDH-coupled NADH fluorescence kinetic; series mostly up to 58.2 µM; activity change, negative = inhibition: at the top concentration. From the text: NIH Chemical Genomics Center [NCGC]
Chain of Pyruvate kinase PKM (Homo sapiens) (P14618 whole entry, looked up, canonical isoform): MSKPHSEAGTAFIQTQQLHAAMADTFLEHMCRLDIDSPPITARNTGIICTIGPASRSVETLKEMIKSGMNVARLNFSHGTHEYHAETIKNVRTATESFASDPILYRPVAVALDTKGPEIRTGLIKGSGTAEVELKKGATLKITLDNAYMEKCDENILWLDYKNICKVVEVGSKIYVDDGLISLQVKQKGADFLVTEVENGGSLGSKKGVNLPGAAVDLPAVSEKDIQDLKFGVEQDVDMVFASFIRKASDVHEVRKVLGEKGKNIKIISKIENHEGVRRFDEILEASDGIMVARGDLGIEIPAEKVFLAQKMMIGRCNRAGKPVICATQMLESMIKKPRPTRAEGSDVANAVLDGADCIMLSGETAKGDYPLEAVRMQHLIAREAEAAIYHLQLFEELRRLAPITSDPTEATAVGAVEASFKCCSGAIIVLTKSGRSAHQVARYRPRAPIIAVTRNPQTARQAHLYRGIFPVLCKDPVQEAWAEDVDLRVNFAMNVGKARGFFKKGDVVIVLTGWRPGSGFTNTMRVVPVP
Matthew G. Vander Heiden, M.D., Ph.D. [Harvard Medical School, 77 Avenue Louis Pasteur, Boston, MA 02115]
Human pyruvate kinase […] (hPK-M1)enzyme was supplied as a highly purified (>95% pure) preparation from Harvard Medical School and a secondary assay was used to evaluate compounds. This assay couples the formation of pyruvate from […] using lactate dehydrogenase (LDH) and NADH. The depletion of NADH is followed in a fluorescent-based kinetic assay that follows the formation of pyruvate to lactate, as catalyzed LDH. Pyruvate kinase substrates, PEP and ADP, were present in the assay at 0.1 mM and 4 mM respectively. In this kinetic assay initial rates were determined by following the fluorescence of NADH depletion.
NCGC Assay Protocol Summary:
Three uL of substrate mix (final concentration, 50 mM Tris-Cl pH 8.0, 200 mM KCl, 15 mM MgCl2, 0.1 mM PEP, 4.0 mM ADP, and 0.2 mM NADH) was dispensed into black-solid 1536 well plates. 23 nL of compounds were delivered by a pin tool and 1 uL of enzyme mix (final concentrations, 10 nM hPK-M1 and 1 uM of LDH) was added. Plates were immediately placed in ViewLux (Perkin Elmer) and NADH fluorescence was determined at 30 second exposure intervals for between 3 and 6 minutes. Data were normalized to the uninhibited controls.
As for `Cc1ccc(NS(=O)(=O)c2ccc3c(c2)CCC(=O)N3)cc1C`, the “activity change, negative = inhibition” value was 7.13%.

For the compound `Cn1c2cc(S(C)=O)sc2c2cnn(Cc3cccc(O)c3)c(=O)c21` (stereo not given), the “activity change, negative = inhibition” value is 10.1%.

Regarding `O=S1(=O)N=C(Oc2ccccc2Cl)c2ccccc21`, the “activity change, negative = inhibition” value is 5.42%. In the case of `CNc1cccc(S(=O)(=O)N2CCN(S(=O)(=O)c3ccc4c(c3)OCCO4)CC2)c1`, the “activity change, negative = inhibition” value is -4.54%. To `Cc1cc(NS(=O)(=O)c2ccc3c(c2)CCC(=O)N3)ccc1Cl` belongs -2.64%. `COc1cccc(NS(=O)(=O)c2ccc3c(c2)CCC(=O)N3)c1`: the “activity change, negative = inhibition” value is 3.28%. For `O=C1CCc2cc(S(=O)(=O)Nc3ccc4ncccc4c3)ccc2N1`, the “activity change, negative = inhibition” value is -3.94%.

As to `Cc1ccc(NS(=O)(=O)c2ccc3c(c2)C(Cl)(Cl)C(=O)N3)cc1C`, the “activity change, negative = inhibition” value was 16.8%. On to `Cc1ccc(NS(=O)(=O)c2ccc3c(c2)CCC(C)(C)O3)cc1C`, for which the “activity change, negative = inhibition” value was 1.91%. Take `O=C1CCc2cc(S(=O)(=O)Nc3cccc4ccccc34)ccc2N1`: the “activity change, negative = inhibition” value is 8.49%. For `CCNc1cccc(S(=O)(=O)N2CCN(S(=O)(=O)c3ccc4c(c3)OCCO4)CC2)c1`, the “activity change, negative = inhibition” value is -3.37%. Regarding `Cc1ccc(NS(=O)(=O)c2ccc3c(c2)CCO3)cc1C`, the “activity change, negative = inhibition” value is 10.2%. Take `O=C1c2ccccc2C(=O)N1c1ccc2ncccc2c1`: the “activity change, negative = inhibition” value was -2.45%. `O=C1CCc2cc(S(=O)(=O)Nc3ccncc3)ccc2N1`: the “activity change, negative = inhibition” value was 8.5%.

Regarding `O=C1CCc2cc(S(=O)(=O)Nc3cccc(Oc4ccccc4)c3)ccc2N1`, the “activity change, negative = inhibition” value was -2.58%. As to `CC(=O)N1c2ccc(S(=O)(=O)Nc3ccc(C)c(C)c3)cc2CC1C` (stereo not given), the “activity change, negative = inhibition” value is 1.97%. `Cc1c(Cl)cccc1NS(=O)(=O)c1cc2c(cc1Cl)CCC(=O)N2`: the “activity change, negative = inhibition” value was 2.07%. With `Cc1ccc(NS(=O)(=O)c2ccc3ccccc3c2)cc1C` the figure was 15.8%; with `Cc1ccc(Nc2c(-c3ccc(C)s3)nc3cccc(C)n23)cc1`, -21.1%. To `Cc1ccccc1Nc1c(-c2ccc(Cl)s2)nc2ccccn12` belongs -1.95%. With `CC(C)Nc1cccc(S(=O)(=O)N2CCCN(S(=O)(=O)c3ccc4c(c3)OCCO4)CC2)c1` the figure was 2%; with `O=C1CCc2cc(S(=O)(=O)Nc3cccc(F)c3)ccc2N1`, -2.67%. `O=C1c2ccccc2C(=O)N1c1cncc2ccccc12`: the “activity change, negative = inhibition” value was -6.7%. `CN=c1nc(-c2ccccc2)n(-c2ccccc2)s1`: the “activity change, negative = inhibition” value was 7.26%. Consider `O=C1c2ccccc2C(=O)N1c1ccc(O)cc1`, for which the “activity change, negative = inhibition” value was 7.32%. On to `O=S1(=O)N=C(Oc2cccc(Cl)c2)c2ccccc21`, for which the “activity change, negative = inhibition” value was 2.94%. In the case of `O=C1CCc2cc(S(=O)(=O)Nc3ccccc3F)ccc2N1`, the “activity change, negative = inhibition” value is 4.96%.

Regarding `Cc1ccccc1NS(=O)(=O)c1ccc2c(c1)CCC(=O)N2`, the “activity change, negative = inhibition” value was 4.43%. Regarding `Cc1ccc(NS(=O)(=O)c2ccc3c(c2)N(C)C(=O)CO3)cc1C`, the “activity change, negative = inhibition” value was 3.09%.

For the compound `Cc1ccc(C)c(OC2=NS(=O)(=O)c3ccccc32)c1`, the “activity change, negative = inhibition” value was -2.31%. As for `Cc1ccc(NS(=O)(=O)c2cc3c(cc2Cl)CCC(=O)N3)cc1Cl`, the “activity change, negative = inhibition” value is 4.63%. Turning to `O=C1c2ccccc2C(=O)N1Cc1cccnc1`, the “activity change, negative = inhibition” value was -1.54%. To `O=C1c2ccccc2C(=O)N1Cc1ccccn1` belongs 4.1%; to `COc1ccc(-c2nc3cccc(C)n3c2Nc2ccc(C)cc2)cc1`, 2.94%. Consider `Cc1cc(C)n2c(Nc3ccccc3)c(-c3ccc(C)o3)nc2n1`, for which the “activity change, negative = inhibition” value is 2.62%. To `Cc1ccc(NS(=O)(=O)c2cc3c(cc2N2CCCCC2)NC(=O)CC3)cc1C` belongs 0.398%; to `O=C1c2ccccc2C(=O)N1c1ccccn1`, -0.541%; to `CC(=O)N1CCc2cc(S(=O)(=O)Nc3ccc(C)c(C)c3)ccc21`, 8.26%.

As for `O=C1CCc2cc(Cl)c(S(=O)(=O)Nc3ccc(Cl)c(Cl)c3)cc2N1`, the “activity change, negative = inhibition” value is 2.94%. Take `Cc1ccc(NS(=O)(=O)c2ccc(Cl)cc2)cc1C`: the “activity change, negative = inhibition” value was 3.96%.
